In PubChem BioAssay (NCATS):
Results filed as inconclusive are left out. Entries that show only a call come without a potency. Activity calls are given as the source filed them. Calls follow the shape of the dose curve; as a rule, active = well fitted curve in the direction sought with a large enough effect; inconclusive = small, poorly fitted or top-dose-only effect, or another doubt; inactive = no such curve, though single readings can be large or run the other way.

What follows are compounds tested against Metallo-beta-lactamase type 2 (Klebsiella pneumoniae) (UniProt C7C422) (assay: qHTS to identify inhibitors of the New Delhi Metallo-beta-lactamase (NDM): assay validation screen against the NCATS LOPAC Collection (AID 1794843;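 also: nitrocefin turnover by NDM-1 measured as 485 nm absorbance at plateau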)). Details: NDM-1 enzyme, nitrocefin hydrolysis, absorbance 485 nm; series mostly up to 38.4 µM.
Method in brief: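 Nitrocefin hydrolysis (50 uM substrate stock) by NDM-1, 2 nM final, was followed by 485 nm absorbance after compound preincubation; buffer was 50 mM HEPES pH 7.0, 1 uM ZnSO4, 0.01% Tween20.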

Sequence of Metallo-beta-lactamase type 2 (Klebsiella pneumoniae) (C7C422 whole entry, looked up): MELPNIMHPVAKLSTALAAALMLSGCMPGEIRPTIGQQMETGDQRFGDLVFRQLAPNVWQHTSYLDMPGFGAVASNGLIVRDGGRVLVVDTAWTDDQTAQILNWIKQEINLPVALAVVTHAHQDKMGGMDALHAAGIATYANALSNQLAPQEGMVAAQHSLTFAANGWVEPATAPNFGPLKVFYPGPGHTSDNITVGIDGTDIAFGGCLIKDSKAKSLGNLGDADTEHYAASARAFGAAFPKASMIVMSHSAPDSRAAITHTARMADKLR

Row | SMILES | Potency
1 | CCCCCCCCCCCCCCCCCC(=O)OC(CC(=O)O)C[N+](C)(C)C (stereo not given) | inactive
2 | O=P(O)(O)C(Cl)(Cl)P(=O)(O)O | inactive
3 | NC[C@H]1O[C@@H](n2cnc3c(N)ncnc32)[C@H](O)[C@@H]1O | inactive
4 | CC(=O)/C=C1\C(=O)N(C)c2ccccc21 | inactive
5 | CN1CCc2ccccc2Cc2[nH]c3ccccc3c2CC1 | inactive
6 | O=C(NOCC1CC1)c1cc(Br)c(F)c(F)c1Nc1ccc(I)cc1Cl | inactive
7 | NC(=O)C1=CN(C2OC(COP(=O)(O)OP(=O)(O)OC[C@H]3O[C@@H](n4cnc5c(N)ncnc54)[C@H](OP(=O)(O)O)[C@@H]3O)C(O)C2O)C=CC1 (stereo not given in full) | inactive
8 | NCC1OC(O[C@H]2[C@H](O)[C@@H](OC3C(O)C(N)CC(N)C3OC3OC(CO)C(O)C(O)C3N)O[C@@H]2CO)C(N)C(O)C1O (stereo not given in full) | inactive
9 | O=C1NC(=O)/C(=C/c2ccc(-c3ccc(F)cc3O)o2)S1 | inactive
10 | O=C(O)CC1CCCc2ccccc2C1O (stereo not given) | inactive
11 | CCCCC#Cc1nc(NC)c2ncn([C@@H]3O[C@H](CO)[C@@H](O)[C@H]3O)c2n1 | inactive
12 | CCNc1nc2c(ncn2[C@H]2C[C@H](O)[C@@H](CO)O2)c(=O)[nH]1 | inactive
13 | S=c1[nH]c(-c2ccccc2)cn1-c1ccccc1 | inactive
14 | Cc1cc2c(cc1Cl)N(C(=O)Nc1ccc(Oc3cccnc3C)nc1)CC2 | inactive
15 | C[N+](C)(C)CCOP(=O)(O)OP(=O)([O-])OC[C@H]1O[C@@H](n2ccc(N)nc2=O)[C@H](O)[C@@H]1O | inactive
16 | COc1ccc(/C=C/c2nc(NCCCN(C)C)c3ccccc3n2)cc1 | inactive
17 | OCC1O[C@H](O)C(Cl)C(O)C1O (stereo not given in full) | inactive
18 | C[N+]1(C)CCC(OC(=O)C(c2ccccc2)c2ccccc2)CC1 | inactive

Row | SMILES | Potency
19 | COc1ccccc1CN[C@@H]1CCCN[C@@H]1c1ccccc1 | inactive
20 | CCCCCCCC/C=C\CCCCCCCC(=O)NCCO | inactive
21 | CC(C)NC[C@H](O)COc1cccc2[nH]ccc12 | inactive
22 | O=C(CCCCCN1CCN(c2ccccc2-c2ccccc2)CC1)NC1CCCc2ccccc21 (stereo not given) | inactive
23 | CC1CN(S(=O)(=O)c2cccc3cnccc23)CCN1 (stereo not given) | inactive
24 | O=C(Nc1ccc2[nH]ncc2c1)C1CCC1 | inactive
25 | O=c1[nH]c2cc([N+](=O)[O-])c([N+](=O)[O-])cc2[nH]c1=O | inactive
26 | O=[N+]([O-])c1ccc(CSc2ncnc3c2ncn3[C@@H]2O[C@H](CO)[C@@H](O)[C@H]2O)cc1 | inactive
27 | COCCOc1cc2nc[nH]c(=O)c2cc1OCCOC | inactive
28 | CCCN(CC1CC1)c1nc(C)nc(Nc2c(Cl)cc(Cl)cc2Cl)c1Cl | inactive
29 | CCN1/C(=C/C(C)=O)Sc2ccc(OC)cc21 | inactive
30 | CCOC(=O)C1=C(C)NC(C)=C(C(=O)OCC)C1c1c(F)c(F)c(F)c(F)c1F | inactive
31 | O=C(O)c1cc(=O)c2c(Cl)cc(Cl)cc2[nH]1 | inactive
32 | CCCCN(CC)c1nc(C)nc2c1c(C)cn2-c1c(C)cc(C)cc1C | inactive
33 | COc1cc(C(O)CO)ccc1OS(=O)(=O)O (stereo not given) | inactive
34 | Cn1c(=O)c2[nH]c(-c3ccccc3)nc2n(C)c1=O | inactive
35 | N[C@H](CCCP(=O)(O)O)C(=O)O | inactive
